# HSP90 inh – blocks HSP90-mediated luciferase refolding in reticulocyte lysate. Rabbit reticulocyte lysate, luciferase refolding luminescence, 3 h. inhibition, % at 5.6 µM. actives 0.91% (n = 290,000). AID 1789;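 active = inhibition above the screen-wide mean plus 3 SD, computed separately per campaign, cut at about 16% in these data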;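 note: 0% = DMSO wells and 100% = 60 µM geldanamycin wells; inhibitors lower the luminescence because luciferase stays unfolded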
# TWEAK Fn14 block – TWEAK-Fn14 signaling inhibition | TWEAK-stimulated Fn14 reporter cells, luciferase luminescence, 8 h | inhibition, % at 10 µM | actives 2% (n = 360,000) | AID 1159606; in the data active = inhibition above about 50%
# LGR2 inh – blocks bursicon-induced cAMP signaling via Drosophila LGR2. AID 720647. inhibition, % at 9.99 µM. HEK293 LGR2, CRE-luciferase, bursicon-stimulated, 4 h. actives 0.35% (n = 380,000);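 active = drop in luminescence signal, shown as inhibition above about 50% in the replicate tests, limit read from the data, passing the limit was not always enough; inconclusive = probably only some replicates passing the limit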;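 note: agonist challenge used bursicon conditioned medium at about half maximal strength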
# TROY NFkB inh – TROY signaling inhibition | Q293 LMP1-TROYcd NF-kB luciferase reporter, 4 h | inhibition, % at 10 µM | actives 0.98% (n = 360,000);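 active = compounds whose plate-normalised and pattern-corrected inhibition of the luciferase reporter signal at the single screening dose is 50% or more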
# HSP90 confirm – confirmation of HSP90 inhibitors; actives 64% (n = 2,300); inhibition, % at 5.9 µM; AID 1846; shares compounds with HSP90 inh; rabbit reticulocyte lysate, luciferase refolding luminescence, 3 h; in the data active = inhibition above about 18%;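 note: 0% = vehicle wells and 100% = reference inhibitor wells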
# luciferase ctr – counter-screen for HSP90 inhibitors: inhibitors of firefly luciferase. actives 48% (n = 2,300). shares compounds with HSP90 inh. purified native firefly luciferase, luminescence. inhibition, % at 5.9 µM;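 active = inhibition above the mean inhibition of all tested sample wells plus 3 SD, cut at about 10% in these data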;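 note: 0% = DMSO with luciferase and 100% = wells lacking luciferase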
# Target sequence (P08659 whole entry, looked up): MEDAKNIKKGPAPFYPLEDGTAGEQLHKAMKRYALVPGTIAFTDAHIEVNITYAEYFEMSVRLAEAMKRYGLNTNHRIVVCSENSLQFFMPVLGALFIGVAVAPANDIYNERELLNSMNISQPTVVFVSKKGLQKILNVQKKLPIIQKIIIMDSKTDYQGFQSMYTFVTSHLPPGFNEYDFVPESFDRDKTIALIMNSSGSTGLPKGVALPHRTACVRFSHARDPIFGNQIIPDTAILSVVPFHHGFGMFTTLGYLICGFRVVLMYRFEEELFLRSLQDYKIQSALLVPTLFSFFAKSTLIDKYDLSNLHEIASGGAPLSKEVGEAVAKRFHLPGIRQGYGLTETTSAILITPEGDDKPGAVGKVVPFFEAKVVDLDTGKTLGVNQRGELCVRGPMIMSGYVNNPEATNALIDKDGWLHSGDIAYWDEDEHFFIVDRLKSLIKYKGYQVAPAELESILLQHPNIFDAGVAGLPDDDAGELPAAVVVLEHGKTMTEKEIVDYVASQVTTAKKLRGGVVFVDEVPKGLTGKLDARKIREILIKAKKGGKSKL
# * = called active by the depositor; ? = inconclusive; . = no result given. The list is not random: actives were taken first. Their share in the collection is about 2.2%.
SMILES,HSP90 inh,TWEAK Fn14 block,LGR2 inh,TROY NFkB inh,HSP90 confirm,luciferase ctr
c1csc(-c2ccc(N3CCOCC3)nn2)c1,28*,-13,18,25,34*,17*
COc1ccc(CCNc2nc(-c3sc(N)nc3C)cs2)cc1OC,29*,-9,.,4,5,-5
COc1ccc(OCC(=O)N2CCN(c3nnc(-c4ccccc4)c4ccccc34)CC2)cc1,2,7,.,27,.,.
Cc1cc(C)n(C(=O)c2c([N+](=O)[O-])cnn2C)n1,72*,12,.,11,-4,-10
CCOc1cc(/C=N/NC(N)=S)cc(Br)c1OCc1ccccc1C,6,36,.,-3,.,.
CCOc1ccc(CNc2ccc(N3CCN(Cc4ccccc4)CC3)cc2)cc1,-4,24,4,12,.,.
CCC(=O)Nc1cc(C(=O)OCC(=O)c2ccccc2)ccc1C,20*,25,-26,15,45*,-34
O=C(Nc1cccc(F)c1)N1C[C@H]2[C@@H](c3ccccc31)[C@@H](CO)N2C(=O)c1ccccn1,.,.,-21,.,.,.
Cc1c(C(=O)O)cccc1-n1c(C)cc(C=O)c1C,22*,-9,34,-16,19*,5
COc1ccc(C)cc1NC(=O)NNC(=O)C(C)Oc1ccc(F)cc1Cl (stereo unspecified),20*,4,-3,4,3,-2
O=C(N[C@@H]1CC[C@@H](CCNC(=O)C2CCCC2)O[C@H]1CO)c1ccncc1,.,.,15,.,.,.
O=C(O)C(=O)/C(=C\c1ccc(Cl)cc1)c1ccc2ccccc2n1,22*,34,-40,53*,-4,-5
O=c1c2ccccc2cnn1Cc1nnc(-c2cccs2)o1,19*,10,-14,-4,-1,-5
O=C(O)CCCCCn1c(SCC(=O)N2CCCC2)nc2ccsc2c1=O,64*,7,7,-5,5,-4
CC(=O)N(/N=C1\Sc2ccccc2C1=O)c1ccccc1C,35*,19,.,-47,74*,-26
O=C(O)c1ccc2c(c1)C(=O)/C(=C\c1ccco1)C2=O,12,7,-4,4,.,.
Nc1ccc(-c2cc(-c3ccc(N)cc3)nc(-c3ccccc3)n2)cc1,1,6,.,3,.,.
CN(C)c1ccc(-c2nc3ccccc3c(=O)[nH]2)cc1,34*,24,66*,-60,68*,53*
CCOC(=O)C(NC(=O)c1ccccc1)(Nc1cccc(C)n1)C(F)(F)F (stereo unspecified),1,-12,22,-15,.,.
COc1ccc(S(=O)(=O)Nc2cccc(S(=O)(=O)N3CCCCC3)c2)cc1,.,-31,-9,5,.,.
CCOC(=O)CON1C(=O)c2ccccc2C1=O,26*,-6,2,-14,-4,-6
N#C[C@@H]1[C@@H](c2ccc(C#Cc3cccc(F)c3)cc2)[C@H](CO)N1C(=O)C1CC1,.,.,-13,.,.,.
CC(=O)N(/N=C1\Sc2ccccc2C1=O)c1ccc(C)cc1C,41*,91*,.,38,79*,58*
CCc1sc(C(=O)Nc2nc(C)cs2)cc1C,21*,4,-122,-6,34*,20*
Cc1ccc(-c2nc3n(n2)Cc2ccccc2-3)cc1,21*,94*,.,58*,67*,61*
SMILES,HSP90 inh,TWEAK Fn14 block,LGR2 inh,TROY NFkB inh,HSP90 confirm,luciferase ctr
Cc1ccccc1-n1c(C)cc(/C=C(\C#N)C(=O)NCC2CCCO2)c1C (stereo unspecified),20*,56*,-72,59*,37*,25*
CCC(=O)Nc1cccc(-c2ccc(N3CCC(C)CC3)nn2)c1,33*,60*,?,22,66*,45*
COc1ccc(C(=O)Nn2c(SCC(=O)NC3CCCC3)nc3ccccc3c2=O)cc1,72*,78*,.,79*,52*,49*
CCN(CC(O)CON=C1c2ccccc2-c2ccccc21)S(=O)(=O)c1ccc(C)cc1 (stereo unspecified),-3,48,6,36,.,.
CC(=O)Nc1nc2ccc(NC(=O)c3ccco3)cc2s1,1,0,.,-26,.,.
Cc1ccc(S(=O)(=O)N(C)C)cc1NC(=O)COc1ccccc1C(=O)Nc1ccccc1,.,20,-9,8,.,.
O=C(CCN1C(=O)c2ccccc2S1(=O)=O)Nc1cc(Cl)ccc1Cl,.,-13,-3,-16,.,.
CN(C)S(=O)(=O)c1ccc(NC(=O)c2ccncc2)cc1,42*,-3,.,-2,-4,-8
COCC(=O)N(C)C[C@H]1Oc2ncc(C#Cc3cccnc3)cc2C(=O)N([C@H](C)CO)C[C@H]1C,.,.,11,.,.,.

# Screens: PubChem BioAssay, several laboratories
